# From PubChem BioAssay
# D2 antagonist – antagonizes the human D2 dopamine receptor; 340,000 compounds, 2% hits; P14416; AID 485344; HEK293 TREx D2 cells, calcium flux, dopamine EC80; inhibition, % at 10 µM; in the data active = inhibition above about 30%; inactive = below that, where a call was filed; note: 0% is about no effect
#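 Compounds are added to dye-loaded, induced HEK293 T-REx cells coupled to calcium release via D2; after a 3 min kinetic read an EC80 dopamine stimulus is given and fluorescence is recorded for 3 more min.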
# D2 ag-1 – human D2 receptor agonism in beta-arrestin assay. activation, % (concentration not given with the values). 360,000 compounds, 0.084% hits. DiscoveRx PathHunter D2 beta-arrestin, luminescence, 90 min; 100% = 57 uM dopamine signal. P14416. AID 624465; in the data active = activation above about 40%; inconclusive = between about 15% and that limit
#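 Agonist mode: compounds alone added to overnight-plated D2 PathHunter cells for 90 min at 37 C, with 57 uM final dopamine (EC100) defining full response. Beta-arrestin recruitment detected by chemiluminescent reagent, read after 1 h at ambient temperature.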
# D2 ag-2 – agonists of human D2 dopamine receptor; P14416; HEK293 T-REx D2 cells, calcium flux agonist mode; activation, % at 2 µM; 340,000 compounds, 0.53% hits;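 active = activation over 3 SD above normal in the single-dose calcium agonist read, cut at about 30% in these data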; note: 0% is about no effect
#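 Tetracycline-induced HEK293 T-REx cells with force-coupled D2 receptor, plated overnight at 30 C, loaded with no-wash calcium dye. After a 10 s baseline, compound was pin-added and calcium flux read kinetically for 180 s; calcium rises flagged agonists.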
# D2 PAM-1 – potentiates the human D2 dopamine receptor allosterically. DiscoveRx D2 beta-arrestin cells, luminescence, 90 min; 100% = 57 uM dopamine signal. potentiation, % (no concentration beside the values). 360,000 compounds, 0.23% hits. AID 624464; in the data active = potentiation above about 50%; inconclusive = mostly about 30% to 49%
#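 D2 cells co-treated with compound plus 50 nM dopamine (EC20) for 90 min at 37 deg C to detect potentiation. Beta-arrestin recruitment was read as enzyme-fragment luminescence after 1 h at ambient temperature. Full response was set by 57 uM dopamine.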
# D2 PAM-2 – D2 dopamine receptor (human) potentiation. potentiation, % at 10 µM. 340,000 compounds, 0.34% hits. HEK293 T-REx D2, calcium flux, EC20 dopamine potentiation. P14416;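 active = potentiation over 3 SD above the plate norm, cut at about 30% in these data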; note: 0% is about no effect
#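 Potentiation of an EC20 dopamine calcium response is measured in a force-coupled, tetracycline-inducible Hek293 Trex D2 line. Compound-only kinetic reads over 180 s flag agonists before dopamine addition.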
# D3 arrestin ag – D3 receptor agonism confirmed, beta-arrestin readout; shares compounds with D2 ag-2; DiscoveRx D3 beta-arrestin cells, luminescence, 90 min; Potency, µM (top dose mostly 76.9 µM), without a hit: at the highest dose activation, usual class: activators; 2,300 compounds, 4% hits; AID 720506;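 note: potency is the fitted concentration of half-maximal effect; 100% = dopamine control response; nearly all actives have a fitted effect of over 70% in size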
# Target sequence (P35462 whole entry, looked up): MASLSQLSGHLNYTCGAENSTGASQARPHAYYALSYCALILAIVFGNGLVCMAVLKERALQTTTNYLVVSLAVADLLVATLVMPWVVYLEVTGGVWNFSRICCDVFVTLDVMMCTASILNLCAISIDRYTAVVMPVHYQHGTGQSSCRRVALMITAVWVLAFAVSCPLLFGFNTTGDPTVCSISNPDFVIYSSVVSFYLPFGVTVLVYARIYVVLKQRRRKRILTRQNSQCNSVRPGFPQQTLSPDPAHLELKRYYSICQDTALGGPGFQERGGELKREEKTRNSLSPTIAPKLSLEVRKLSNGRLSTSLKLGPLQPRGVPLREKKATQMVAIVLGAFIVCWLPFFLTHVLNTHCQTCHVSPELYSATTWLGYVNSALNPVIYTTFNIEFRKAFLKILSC
# D2 ag-3 – counter-screen for D3 agonists: human D2 dopamine receptor agonism; shares compounds with D2 ag-2; DiscoveRx PathHunter D2 beta-arrestin, luminescence, 90 min; response scale: percent relative to full dopamine signal; Potency, µM (series often up to 76.9 µM), for inactives: at the highest dose activation, usual class: activators; 2,300 compounds, 5.9% hits; AID 720507; note: potency is the fitted concentration of half-maximal effect; % of control where 0% means no effect; nearly all actives have a fitted effect of over 70% in size
# An asterisk follows results filed as active; ? = inconclusive; . = no result shown. Most compounds without a hit are left out; they make up all but 2.4% or so of the library. Unless noted, calls come from the whole dose curve; as a rule, active = well fitted activation curve with a large enough effect; inconclusive = small, poorly fitted or top-dose-only effect; inactive = flat fitted curve, though single readings scatter.
SMILES,D2 antagonist,D2 ag-1,D2 ag-2,D2 PAM-1,D2 PAM-2,D3 arrestin ag,D2 ag-3
CS(=O)(=O)c1ccccc1C(=O)Nc1ccccc1Cc1ccccc1,-13.7,1.4,0.5,-0.6,-6.6,.,.
O=C(O)c1ccc(CSc2nc3ccccc3c(=O)n2-c2ccccc2)cc1,48.3*,5.6,58.0*,26.2,-18.0,0.5%,-2.6%
CCN(C(=O)Cn1nc(Cc2ccncc2)c2ccccc2c1=O)c1cccc(Cl)c1,.,.,-0.1,.,-5.0,.,.
Cc1ccc(CNC(=O)CN2C(=O)C3CCCCN3c3ccc(C(=O)N4CCCC4)cc32)cc1 (stereo unspecified),.,.,-1.1,.,8.2,.,.
COc1ccc(/C=C/CN2CCCC(CCC(=O)NCc3ccc(F)c(F)c3)C2)cc1 (stereo unspecified),-45.2,-0.6,0.2,-15.4,-15.2,.,.
CCCc1cc(=O)[nH]c(SCC(=O)N2CCN(c3ccccc3OC)CC2)n1,.,.,-0.8,.,-16.5,.,.
CC(C)N(Cc1ccccc1)C(=O)CN1c2cccc3cccc(c23)S1(=O)=O,.,-1.7,.,14.5,.,.,.
COc1c(F)cccc1C1=CC(=O)C[C@H](c2ccc(F)cc2)C1,.,-0.8,.,2.7,.,.,.
CCOC(=O)C1CCCN(C2CCN(Cc3nc(-c4ccccc4)no3)CC2)C1 (stereo unspecified),-19.1,0.2,52.0*,-5.3,-22.8,12.3%,5.7%
OCCC1CN(C/C=C/c2ccco2)CCN1Cc1ccccc1 (stereo unspecified),19.1,0.1,12.7,-25.4,-7.3,4.2%,1.0%
Cc1cc(C)nc(/N=C(\N)Nc2ccc([N+](=O)[O-])cc2)n1,36.8*,1.2,14.7,-1.8,-9.0,-7.5%,-4.3%
Cc1ccc(NC(=O)CN2CCN(c3ccccn3)CC2)cc1S(=O)(=O)N(C)C,76.8*,58.2*,68.6*,8.1,-23.6,1.41µM*,14.1µM*
COc1cc(CN2CCC(C(=O)N3CCN(c4ccccc4F)CC3)CC2)cc(OC)c1O,33.7*,2.2,1.1,-13.3,0.4,11.8%,10.7%
COc1ccc(CCNC(=O)CSC2=NS(=O)(=O)c3ccccc3N2)cc1OC,-3.1,0.3,0.0,-17.1,2.7,.,.
CC(=O)Nc1ccc(OCC(O)CN2CCN(c3cccc(Cl)c3)CC2)cc1 (stereo unspecified),83.0*,?,75.8*,14.4,-30.7,?,?
Cc1ccc(OCC(O)CN2CCN(c3ccccc3)CC2)cc1 (stereo unspecified),62.2*,2.7,45.7*,-10.6,-22.8,17.4%,4.9%
CCOc1ccc(CC(=NCCc2ccccc2)C2=C(O)CC(C)(C)CC2=O)cc1OCC,0.4,0.4,47.2*,-3.1,-18.3,-2.3%,6.5%
O=C(CSC1=NS(=O)(=O)c2ccccc2N1)NCCc1ccccc1,10.7,1.7,27.7,-7.0,1.1,5.6%,-0.4%
COc1cc(C2=NOC(C(=O)Nc3ccc4c(c3)OCO4)C2)cc(OC)c1OC (stereo unspecified),-2.8,-0.1,-1.1,4.9,10.6,.,.
CCC(=O)c1ccc(OCC(O)CN2CCN(c3ccc(F)cc3)CC2)cc1 (stereo unspecified),30.6*,0.4,7.3,-8.0,-5.7,?,18.4%
Cc1cc(-c2ccc(C)c(S(=O)(=O)NCCCN3CCN(c4ccccc4)CC3)c2)on1,73.4*,11.4,71.9*,-8.1,-27.6,?,?
Cc1ccccc1OCCN1CCCC1,-16.0,-5.0,3.0,-3.9,-20.8,.,.
O=C(Nc1ccc(C(F)(F)F)cc1[N+](=O)[O-])O[C@H]1[C@H](Cc2ccccc2)NS(=O)(=O)[C@H]2C[C@@H]3C=C[C@]12O3,-3.2,?,44.3*,11.4,-22.6,12.0%,13.2%
c1ccc(CCNCC2COc3ccccc3O2)cc1 (stereo unspecified),23.6,4.0,31.9*,-13.1,-21.6,2.4%,3.5%
O=C(NCCc1ccc(Cl)cc1)c1c2c(nc3ccccc13)C(=O)N(C1CCCCC1)C2,.,.,0.7,.,-4.4,.,.
SMILES,D2 antagonist,D2 ag-1,D2 ag-2,D2 PAM-1,D2 PAM-2,D3 arrestin ag,D2 ag-3
CCOC(=O)C1CCN(Cc2cn(C)nc2-c2ccc(Oc3ccccc3)cc2)CC1,19.9,5.5,18.3,-5.4,-8.1,-12.3%,8.8%
CCc1nnc(NC(=O)C2CCCN(c3nc(C)cc(C)n3)C2)s1 (stereo unspecified),0.0,-1.6,3.3,3.0,10.9,.,.
COc1ccc2sc(-c3ccccc3OC)c(-c3ccc(OC)c(F)c3)c2c1,2.8,-0.9,47.7*,-5.6,-33.9,-6.2%,-2.0%
CCOc1ccc(-c2cc(NC(=O)Nc3ccc(Cl)cc3)c(C(=O)OC)s2)cc1,.,.,-0.8,.,-0.8,.,.
OCCCNc1ncnc2sc3c(c12)CCN(Cc1ccccc1)C3,-11.8,-5.4,-0.3,-4.5,-6.4,.,.
Cc1cc(C(=O)NNC(=O)c2ccc(C(F)(F)F)cc2)no1,18.6,-1.4,0.8,-5.6,1.1,-5.9%,-6.1%
O=C(O)c1cc2c(s1)-c1ccccc1OC2,-7.8,-1.0,0.1,-11.6,-1.8,.,.
Nc1ccc(CCCC(=O)NCc2cccnc2)cc1,.,-1.8,.,-8.2,.,.,.
COCCNC(=O)C1CCCN(C(=O)c2ccc(SC(F)(F)F)cc2)CC1 (stereo unspecified),.,-5.1,.,-13.0,.,.,.
O=c1[nH]c(-c2ccco2)nc2sc3c(c12)CCCC3,8.9,0.5,52.1*,-6.8,-21.3,-4.8%,-4.6%
O=C(NCCCCc1ccccc1)C1CC(c2ccc(C(F)(F)F)cc2)=NO1 (stereo unspecified),1.6,0.9,0.6,-11.1,-3.8,.,.
O=C(O)CCCC(=O)Nc1cccc(C(F)(F)F)c1,11.8,-1.4,0.1,-2.2,-2.6,.,.
OC(COc1ccc(Cl)cc1)CN1CCN(c2ccccc2)CC1 (stereo unspecified),71.4*,1.9,19.4,-16.1,-25.1,?,2.4%
CC(C)(C)OC(=O)N1CCN(C(=O)c2[nH]cnc2C(=O)NCc2ccccc2)CC1,-3.1,-3.5,0.1,-9.7,-3.0,-2.9%,-2.3%
COCCNC(=O)c1cc2c(=O)n(C)c3ccccc3c2n1C,-0.5,8.7,0.5,1.6,0.4,.,.
Cc1ccc(S(=O)(=O)/N=C2\C=C(NS(=O)(=O)c3ccccc3)C(=O)c3ccccc32)cc1,.,-2.8,.,1.4,.,.,.
O=C(NCCc1c[nH]c2ccccc12)c1ccc([N+](=O)[O-])o1,.,7.3,.,14.8,.,.,.
CCC1Sc2ccccc2N(CC(=O)NCc2ccc(C)cc2)C1=O (stereo unspecified),.,.,0.4,.,-15.0,.,.
